Experimental data: PubChem BioAssay (Tox21)
Results filed as inconclusive are left out. Activity calls are given as the source filed them. Unless noted, the call rests on the fitted dose curve; in most records, active means well fitted curve in the direction sought with a large enough effect in the repeat runs; inconclusive means weak or mixed curves; inactive means no such curve, though single readings can be large; an effect the other way counts as inactive or inconclusive.

Key:
[1] = qHTS assay to identify small molecule antagonists of the thyroid receptor (TR) signaling pathway - cell viability counter screen (AID 743064); further: nearly all actives have a fitted effect of over 50% in size
Summary of the method: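 GH3.TRE-Luc rat pituitary cells dosed after 4 hr plating, co-stimulated with T3 at 1 nM final, incubated 23.5 h at 37 C. Viability measured in the same wells by CellTiter-Fluor fluorescence after 30 min further at 37 C.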

[2] = qHTS assay to identify small molecule antagonists of the thyroid receptor (TR) signaling pathway (AID 743065); further: series mostly up to about 70 µM; nearly all actives have a fitted effect of over 55% in size
Summary of the method: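 GH3.TRE-Luc rat pituitary cells (two TREs driving luciferase) were dosed with compound, then stimulated with 1 nM T3 (final) for 23.5 h at 37 C. ONE-Glo luminescence was the read-out, with CellTiter-Fluor fluorescence as the cytotoxicity counter-screen.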

[3] = tested on: thyroid hormone receptor (rat, GH3 cells); test: qHTS assay to identify small molecule agonists of the thyroid receptor (TR) signaling pathway (AID 743066; calls by dose curve)
[4] = target: Estrogen receptor (Homo sapiens) (UniProt P03372); test: qHTS assay to identify small molecule antagonists of the estrogen receptor alpha (ER-alpha) signaling pathway (AID 743069; active means well fitted curve in the direction sought with a large enough effect in the signal ratio in the repeat runs, not every such curve was filed as active; the % refers to the signal ratio)
Summary of the method: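 Reporter cells (ER-alpha-bla, HEK293 background) are conditioned overnight in stripped-serum medium (2% charcoal-stripped FBS). Compound and 17beta-estradiol exposure runs 18 hr at 37C, 5% CO2.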

[5] = qHTS assay to identify small molecule antagonists of the estrogen receptor alpha (ER-alpha) signaling pathway - cell viability counter screen (AID 743074; calls by dose curve;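 further: HEK293 cells carrying ER-alpha-UAS-bla reporter stimulated with 17beta-estradiol; nearly all actives have a fitted effect of over 45% in size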)
[6] = target: Estrogen receptor (Homo sapiens) (UniProt P03372); test: qHTS assay to identify small molecule agonists of the estrogen receptor alpha (ER-alpha) signaling pathway (AID 743075; calls by dose curve;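 further: HEK293 GripTite cells with ER-alpha and UAS-driven beta-lactamase reporter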)
[7] = target: Estrogen receptor (Homo sapiens) (UniProt P03372); test: qHTS assay to identify small molecule agonists of the estrogen receptor alpha (ER-alpha) signaling pathway using the BG1 cell line (AID 743079); further: nearly all actives have a fitted effect of over 20% in size; further: potency means the concentration at half of the fitted maximal effect
[8] = qHTS assay to identify small molecule antagonists of the estrogen receptor alpha (ER-alpha) signaling pathway using the BG1 cell line (AID 743080; calls by dose curve;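 further: BG1 cells stimulated with 17beta-estradiol alongside compound; series mostly up to about 70 µM; nearly all actives have a fitted effect of over 25% in size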)
Summary of the method: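 Luminescence from a 4×ERE-luciferase reporter in BG1-Luc-4E2 cells served as read-out. Cells, pre-cultured 5 days in stripped-serum phenol-red-free medium, were exposed to compound with 17beta-estradiol co-stimulation for 21.5 h at 37 C.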

[9] = qHTS assay to identify small molecule antagonists of the estrogen receptor alpha (ER-alpha) signaling pathway using the BG1 cell line - cell viability counter screen (AID 743081);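 further: compound given together with 17beta-estradiol as the ER stimulus; series mostly up to about 70 µM; nearly all actives have a fitted effect of over 45% in size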
[10] = target: Aromatase (Homo sapiens) (UniProt P11511); test: qHTS assay to identify aromatase inhibitors (AID 743083); further: series mostly up to about 70 µM; nearly all actives have a fitted effect of over 55% in size
[11] = qHTS assay to identify aromatase inhibitors - cell viability counter screen (AID 743084);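 further: cells stimulated with testosterone during compound exposure; nearly all actives have a fitted effect of over 55% in size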
[12] = qHTS assay to identify small molecule that activate the aryl hydrocarbon receptor (AhR) signaling pathway - cell viability counter screen (AID 743086);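 further: HepG2 liver cells carrying the AhR DRE luciferase reporter; series mostly up to about 70 µM; nearly all actives have a fitted effect of over 45% in size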
Summary of the method: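 HepG2-AhR-luc (HG2L7.5c1) cells, 4000/well, treated 24 h at 37 C with compound; viability measured as CellTiter-Fluor fluorescence after 30 min in the same wells as the luciferase read.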

[13] = qHTS assay to identify small molecule antagonists of the peroxisome proliferator-activated receptor gamma (PPARg) signaling pathway - cell viability counter screen (AID 743194); further: nearly all actives have a fitted effect of over 55% in size
Summary of the method: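 Cytotoxicity counter screen in PPARg-bla HEK293H cells, same wells as reporter assay. Compounds plus 50 nM rosiglitazone (final) for 17 h at 37 C, then viability read by CellTiter-Glo luminescence.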

[14] = qHTS assay for small molecule agonists of the antioxidant response element (ARE) signaling pathway - cell viability counter screen (AID 743203; calls by dose curve; further: nearly all actives have a fitted effect of over 55% in size)
Summary of the method: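 Seeded at 2,000 cells/well, ARE-bla HepG2 cells were incubated 5 hrs before compound addition. After 16 hrs of treatment at 37C with 5% CO2, CellTiter-Glo reagent was added and luminescence read 30 min later.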

[15] = qHTS assay for small molecule activators of the heat shock response signaling pathway - cell viability counter screen (AID 743209); further: nearly all actives have a fitted effect of over 50% in size
Summary of the method: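 First, HSE-bla HeLa cells were seeded at 1500 cells/well and kept overnight at 37 C. Next, compounds were pinned in and incubated 5 h. After the FRET substrate step, CellTiter-Glo was added and luminescence read 30 min later.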

[16] = qHTS assay for small molecule activators of the heat shock response signaling pathway (AID 743210; active means well fitted activation curve with a large enough effect in the signal ratio in the repeat runs, with a control signal flat, not every such curve was filed as active; the % refers to the signal ratio;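 further: HeLa cells with beta-lactamase reporter driven by heat shock elements; series mostly up to about 63 µM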)
Summary of the method: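 Quantitative high-throughput format using an engineered HeLa line in which heat shock response elements drive beta-lactamase; after 5 h with compound, cells received a B/G FRET substrate and fluorescence was read.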

[17] = target: Aryl hydrocarbon receptor (Homo sapiens) (UniProt P35869); test: qHTS assay to identify small molecule that activate the aryl hydrocarbon receptor (AhR) signaling pathway (AID 743085);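 further: HG2L7.5c1 human HepG2 liver cells with stably integrated DRE-driven firefly reporter; series mostly up to about 70 µM; nearly all actives have a fitted effect of over 15% in size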
Summary of the method: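 HepG2 cells stably carrying a 20-DRE firefly luciferase reporter (HG2L7.5c1) treated with compound for 24 hr at 37C. Luciferase read by ONE-Glo luminescence, with CellTiter-Fluor viability read first.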

[18] = target: Peroxisome proliferator-activated receptor gamma (Homo sapiens) (UniProt P37231); test: qHTS assay to identify small molecule agonists of the peroxisome proliferator-activated receptor gamma (PPARg) signaling pathway (AID 743094; active means well fitted activation curve with a large enough effect in the signal ratio in the repeat runs, not every such curve was filed as active; the % refers to the signal ratio)
Summary of the method: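 Quantitative HTS agonist mode: stable HEK293H line with UAS-beta-lactamase reporter under PPARg control, 17 h compound exposure at 37C, fluorescence after 1 h FRET substrate loading at room temperature.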

[19] = target: Peroxisome proliferator-activated receptor gamma (Homo sapiens) (UniProt P37231); test: qHTS assay to identify small molecule antagonists of the peroxisome proliferator-activated receptor gamma (PPARg) signaling pathway (AID 743191; calls by dose curve; further: series mostly up to about 63 µM; nearly all actives have a fitted effect of over 30% in size)
Summary of the method: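 GeneBLAzer PPARg UAS-bla HEK293H cells, 5 h post-plating, exposed to compounds 17 h at 37C. LiveBLAzer B/G FRET substrate added for 1 h at room temperature; beta-lactamase reporter read by fluorescence intensity.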

[20] = qHTS assay for small molecule agonists of the antioxidant response element (ARE) signaling pathway (AID 743202; active means well fitted activation curve with a large enough effect in the signal ratio in the repeat runs, not every such curve was filed as active; the % refers to the signal ratio)
Summary of the method: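 Agonist mode reporter screen: HepG2 cells with ARE-controlled beta-lactamase are incubated with test compounds for 16 h at 37 C, and beta-lactamase activity is measured as fluorescence of cleaved B/G FRET substrate.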
On the % scale 0 is the no-effect control and ±100 the full control effect.

Sequence of Estrogen receptor (Homo sapiens) (P03372 whole entry, looked up): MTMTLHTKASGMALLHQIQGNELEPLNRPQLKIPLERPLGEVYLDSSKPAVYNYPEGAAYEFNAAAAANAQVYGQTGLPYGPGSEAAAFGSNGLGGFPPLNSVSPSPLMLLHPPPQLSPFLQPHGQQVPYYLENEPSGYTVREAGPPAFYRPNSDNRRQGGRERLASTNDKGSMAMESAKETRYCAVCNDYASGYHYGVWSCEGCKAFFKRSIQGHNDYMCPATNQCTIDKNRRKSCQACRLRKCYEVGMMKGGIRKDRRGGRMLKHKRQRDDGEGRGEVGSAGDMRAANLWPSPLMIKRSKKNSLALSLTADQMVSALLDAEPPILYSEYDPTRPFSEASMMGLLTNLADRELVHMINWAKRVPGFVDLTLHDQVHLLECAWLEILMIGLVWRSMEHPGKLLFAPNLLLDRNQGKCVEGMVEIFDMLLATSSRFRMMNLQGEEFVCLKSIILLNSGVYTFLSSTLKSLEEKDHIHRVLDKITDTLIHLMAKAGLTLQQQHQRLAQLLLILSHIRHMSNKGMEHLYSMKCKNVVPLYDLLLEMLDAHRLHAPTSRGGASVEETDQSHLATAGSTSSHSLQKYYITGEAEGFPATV
Sequence of Aryl hydrocarbon receptor (Homo sapiens) (P35869 whole entry, looked up): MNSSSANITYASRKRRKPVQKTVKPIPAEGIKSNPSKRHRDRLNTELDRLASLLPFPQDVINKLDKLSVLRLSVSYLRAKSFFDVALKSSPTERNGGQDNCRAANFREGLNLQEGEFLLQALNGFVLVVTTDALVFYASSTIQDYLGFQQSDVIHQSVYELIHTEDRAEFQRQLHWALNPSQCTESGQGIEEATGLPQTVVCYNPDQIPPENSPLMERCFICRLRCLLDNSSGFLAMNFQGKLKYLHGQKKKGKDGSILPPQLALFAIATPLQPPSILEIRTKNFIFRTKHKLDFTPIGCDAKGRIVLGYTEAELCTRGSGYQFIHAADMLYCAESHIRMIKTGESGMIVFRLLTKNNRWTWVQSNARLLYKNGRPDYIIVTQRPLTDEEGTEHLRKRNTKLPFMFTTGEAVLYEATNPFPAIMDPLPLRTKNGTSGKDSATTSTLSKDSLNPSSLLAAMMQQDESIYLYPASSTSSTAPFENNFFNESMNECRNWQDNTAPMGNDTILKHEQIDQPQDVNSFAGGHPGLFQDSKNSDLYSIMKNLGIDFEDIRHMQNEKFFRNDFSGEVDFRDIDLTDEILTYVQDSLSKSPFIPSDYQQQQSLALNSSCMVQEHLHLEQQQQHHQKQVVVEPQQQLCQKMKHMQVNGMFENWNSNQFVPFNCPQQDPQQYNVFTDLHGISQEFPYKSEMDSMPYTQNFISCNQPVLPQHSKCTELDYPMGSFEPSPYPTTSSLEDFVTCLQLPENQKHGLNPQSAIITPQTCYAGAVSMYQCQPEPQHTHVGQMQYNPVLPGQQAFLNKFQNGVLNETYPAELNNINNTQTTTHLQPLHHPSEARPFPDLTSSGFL
Sequence of Aromatase (Homo sapiens) (P11511 whole entry, looked up): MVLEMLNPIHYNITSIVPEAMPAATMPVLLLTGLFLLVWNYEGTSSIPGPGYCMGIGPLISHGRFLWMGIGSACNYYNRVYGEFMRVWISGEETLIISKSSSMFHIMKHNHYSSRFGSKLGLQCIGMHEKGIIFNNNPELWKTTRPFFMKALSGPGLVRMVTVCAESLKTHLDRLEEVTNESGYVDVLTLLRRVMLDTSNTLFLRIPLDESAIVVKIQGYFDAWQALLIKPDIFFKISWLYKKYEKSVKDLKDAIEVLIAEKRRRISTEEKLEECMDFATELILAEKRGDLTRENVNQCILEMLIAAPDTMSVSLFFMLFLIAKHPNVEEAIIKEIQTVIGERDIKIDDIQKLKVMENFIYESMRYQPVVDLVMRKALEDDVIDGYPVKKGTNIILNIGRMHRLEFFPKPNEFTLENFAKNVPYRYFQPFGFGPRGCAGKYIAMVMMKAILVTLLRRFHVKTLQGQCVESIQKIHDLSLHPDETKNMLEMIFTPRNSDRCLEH
Sequence of Peroxisome proliferator-activated receptor gamma (Homo sapiens) (P37231 whole entry, looked up): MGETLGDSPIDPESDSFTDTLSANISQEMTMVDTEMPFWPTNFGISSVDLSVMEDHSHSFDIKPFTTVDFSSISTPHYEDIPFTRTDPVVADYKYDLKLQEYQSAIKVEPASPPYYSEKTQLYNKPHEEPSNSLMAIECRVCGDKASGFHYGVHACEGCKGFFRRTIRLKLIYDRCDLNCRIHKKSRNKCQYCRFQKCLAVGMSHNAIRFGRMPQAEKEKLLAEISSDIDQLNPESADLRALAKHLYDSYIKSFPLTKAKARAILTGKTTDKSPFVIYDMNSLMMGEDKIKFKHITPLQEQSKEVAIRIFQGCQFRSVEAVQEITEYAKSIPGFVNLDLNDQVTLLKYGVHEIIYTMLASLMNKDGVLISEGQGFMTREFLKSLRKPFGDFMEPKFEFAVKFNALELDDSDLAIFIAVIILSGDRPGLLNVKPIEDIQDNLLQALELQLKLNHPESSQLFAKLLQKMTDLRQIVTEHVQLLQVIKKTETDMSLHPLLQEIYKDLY

Cc1cc(O)cc2c1O[C@](C)(CCC[C@H](C)CCC[C@H](C)CCCC(C)C)CC2
inactive: Potency [1] | Potency [2] | outcome [3] | outcome [4] | outcome [5] | Potency [6] | Potency [7] | outcome [8] | Potency [9] | Potency [10] | Potency [11] | Potency [12] | outcome [13] | Potency [14] | outcome [15] | outcome [16]

CCn1ccnc1CC1COc2ccccc2O1 (centres undefined)
inactive: Potency [1] | Potency [2] | outcome [3] | outcome [4] | outcome [5] | Potency [6] | Potency [7] | outcome [8] | Potency [9] | Potency [10] | Potency [11] | Potency [17] | Potency [12] | outcome [18] | Potency [19] | outcome [13] | Potency [20] | Potency [14] | outcome [15] | outcome [16]

NS(=O)(=O)c1ccc(C(=O)O)cc1
inactive: Potency [1] | Potency [2] | outcome [3] | outcome [4] | outcome [5] | Potency [6] | Potency [7] | outcome [8] | Potency [9] | Potency [10] | Potency [11] | Potency [17] | Potency [12] | Potency [19] | outcome [13] | Potency [20] | Potency [14] | outcome [15]

CC(C)(C)c1nnc(NS(=O)(=O)c2ccccc2)s1
inactive: Potency [1] | Potency [2] | outcome [3] | outcome [4] | outcome [5] | Potency [6] | Potency [7] | Potency [9] | Potency [10] | Potency [11] | Potency [17] | Potency [12] | outcome [18] | outcome [13] | Potency [14] | outcome [15] | outcome [16]

NCCCNCCSP(=O)(O)O
inactive: Potency [1] | Potency [2] | outcome [3] | outcome [4] | outcome [5] | Potency [6] | Potency [7] | Potency [9] | Potency [10] | Potency [11] | Potency [17] | Potency [12] | outcome [18] | ratio activity, negative = inhibition [19] -8.68% [at 13.2 µM] | activity change, negative = cytotoxicity [13] -6.69% [at 13.2 µM] | activation [20] -5.66% [at 8.36 µM] | viability change, negative = cytotoxic [14] 1.31% [at 8.36 µM] | activity change, negative = cytotoxicity [15] 4.97% [at 13.2 µM] | activation [16] -0.51% [at 13.2 µM]

CCCCCCCCCCCCCC=O
active: Potency [7] 2690 nM
inactive: activity change, negative = cytotoxic [1] -8.15% [at 8.44 µM] | activity, negative = inhibition [2] -3.68% [at 8.44 µM] | activation [3] 0.523% [at 8.08 µM] | activity, negative = inhibition [4] -10.5% [at 6.71 µM] | activity, negative = cytotoxicity [5] -17.6% [at 6.72 µM] | activation [6] 2.95% [at 6.71 µM] | activity change, negative = inhibition [8] 0.386% [at 8.47 µM] | activity change, negative = cytotoxicity [9] -2.15% [at 8.47 µM] | activity, negative = inhibition [10] -2.09% [at 8.47 µM] | activity change, negative = cytotoxicity [11] -6.33% [at 8.47 µM] | viability change, negative = cytotoxic [12] 3.67% [at 8.47 µM] | activation [18] -7.22% [at 7.08 µM] | ratio activity, negative = inhibition [19] -1.51% [at 5.95 µM] | activity change, negative = cytotoxicity [13] 14.4% [at 5.95 µM] | activation [20] -7.51% [at 8.36 µM] | viability change, negative = cytotoxic [14] 1.02% [at 8.36 µM] | activity change, negative = cytotoxicity [15] -3.36% [at 5.95 µM] | activation [16] -0.951% [at 5.95 µM]

CC(C)c1cc2c(cc1S(=O)(=O)O)[C@@]1(C)CCC[C@@](C)(C(=O)O)[C@@H]1CC2
inactive: Potency [1] | Potency [2] | outcome [3] | outcome [4] | outcome [5] | Potency [6] | Potency [7] | Potency [9] | Potency [10] | Potency [11] | Potency [17] | Potency [12] | outcome [18] | Potency [19] | outcome [13] | Potency [14] | outcome [16]

OC1CCCCC1c1ccccc1 (centres undefined)
inactive: Potency [1] | Potency [2] | outcome [3] | outcome [4] | outcome [5] | Potency [6] | Potency [7] | outcome [8] | Potency [9] | Potency [10] | Potency [11] | Potency [17] | Potency [12] | outcome [13] | Potency [20] | Potency [14] | outcome [15] | outcome [16]

c1ccc(CC2=NCCN2)cc1
inactive: Potency [1] | Potency [2] | outcome [3] | outcome [4] | outcome [5] | Potency [6] | Potency [7] | outcome [8] | Potency [9] | Potency [10] | Potency [11] | Potency [17] | Potency [12] | outcome [18] | Potency [19] | Potency [14] | outcome [15] | outcome [16]

O=C[C@H](O)[C@@H](O)[C@H](O)[C@H](O)CO
inactive: Potency [1] | Potency [2] | outcome [3] | outcome [4] | outcome [5] | Potency [6] | Potency [7] | Potency [9] | Potency [10] | Potency [11] | Potency [17] | Potency [12] | outcome [18] | outcome [13] | Potency [20] | Potency [14] | outcome [16]

N=c1nc(N2CCCCC2)cc(N)n1O
inactive: Potency [1] | Potency [2] | outcome [3] | outcome [4] | outcome [5] | Potency [6] | Potency [7] | outcome [8] | Potency [9] | Potency [10] | Potency [11] | Potency [17] | Potency [12] | outcome [18] | Potency [19] | outcome [13] | Potency [14] | outcome [15]

Cc1cc2c(cc1S(N)(=O)=O)S(=O)(=O)CCC2
inactive: Potency [1] | Potency [2] | outcome [3] | outcome [4] | outcome [5] | Potency [6] | Potency [7] | outcome [8] | Potency [9] | Potency [10] | Potency [11] | Potency [17] | Potency [12] | outcome [18] | Potency [19] | outcome [13] | Potency [20] | Potency [14] | outcome [15] | outcome [16]

CCOC(=O)C(=O)OCC
inactive: Potency [1] | Potency [2] | outcome [3] | outcome [4] | outcome [5] | Potency [6] | Potency [7] | outcome [8] | Potency [9] | Potency [10] | Potency [12] | Potency [19] | outcome [13] | Potency [20] | Potency [14] | outcome [15] | outcome [16]

O=[N+]([O-])c1ccc(F)cc1F
inactive: Potency [1] | Potency [2] | outcome [3] | outcome [4] | outcome [5] | Potency [6] | Potency [7] | outcome [8] | Potency [9] | Potency [10] | Potency [11] | Potency [17] | Potency [12] | outcome [13] | Potency [14] | outcome [15] | outcome [16]

CCCc1cc(C(N)=S)ccn1
inactive: Potency [1] | Potency [2] | outcome [3] | outcome [4] | outcome [5] | Potency [6] | Potency [7] | Potency [9] | Potency [10] | Potency [11] | Potency [17] | Potency [12] | Potency [19] | outcome [13] | Potency [20] | Potency [14] | outcome [15] | outcome [16]
